Among the data in the antibiotic and cytotoxicity screens of Wong et al. (2023) are cytotoxicity call values, retold here.

The whole screen tested about 39,000 compounds, of which about 3,300 (8.5%) were called active. Only a selection was taken, and actives are over-represented in it overall.

In the assay the test system is HepG2. The assay can be described thus: cytotoxicity call (relative viability < 0.9). Particulars: 10 µM.
On to `C[C@H](CO)N1C[C@H](C)[C@@H](CN(C)C(=O)Nc2ccccc2)Oc2ccc(NC(=O)Nc3ccc(C(F)(F)F)cc3)cc2CC1=O`, for which the cytotoxicity call is “inactive”.

With `C[C@H](CO)N1C[C@H](C)[C@@H](CN(C)Cc2ccc(Oc3ccccc3)cc2)Oc2c(NC(=O)Nc3cccc4ccccc34)cccc2C1=O`, the cytotoxicity call is “active”.

With `CO[C@H]1CN(C)C(=O)c2cc(NC(=O)Nc3ccc(Cl)cc3)ccc2OC[C@@H](C)N(C(=O)Nc2c(C)noc2C)C[C@@H]1C`, the cytotoxicity call is “inactive”.

On to `CC(C)NC(=O)Nc1ccc2c(c1)CC(=O)N([C@@H](C)CO)C[C@@H](C)[C@@H](CN(C)C(=O)Nc1ccc3c(c1)OCO3)O2`, for which the cytotoxicity call is “inactive”.

Regarding `Cc1noc(C)c1NC(=O)N(C)C[C@H]1OCCCC[C@@H](C)Oc2ccc(NC(=O)NC3CCCCC3)cc2C(=O)N([C@@H](C)CO)C[C@H]1C`, the cytotoxicity call is “inactive”. In the case of `CC(C)(C)[S@@](=O)N1Cc2cc(C(=O)N3CCCCC3)nc(-c3cccc(-c4ccc(F)cc4)c3)c2[C@H]1CCO` it was “inactive”.

Regarding `CO[C@H]1CN(C)C(=O)c2cc(NS(=O)(=O)c3cn(C)cn3)ccc2OC[C@@H](C)N(CC2CC2)C[C@@H]1C`, the cytotoxicity call is “inactive”. Take `CCCCCCCCCCCCC[N+](C)(C)Cc1ccccc1`: the cytotoxicity call was “active”. The result for `C[C@@H]1CCCCO[C@H](CN(C)Cc2ccc(Cl)c(Cl)c2)[C@@H](C)CN([C@H](C)CO)C(=O)c2cc(NS(=O)(=O)c3ccccc3)ccc2O1` reads “inactive”; that for `O=C1c2ccccc2[C@@]2(Cc3ccccc3N(CC(F)(F)F)C2=O)[C@H](c2ccc(CO)cc2)N1C1CCCCC1`, “inactive”. The result for `C[C@H](CO)N1C[C@H](C)[C@@H](CN(C)C(=O)Nc2cccc3ccccc23)Oc2ccc(NS(=O)(=O)c3cccs3)cc2C1=O` reads “inactive”. As for `Cc1ccc(S(=O)(=O)N(C)C[C@H]2Oc3ncc(Br)cc3C(=O)N([C@H](C)CO)C[C@@H]2C)cc1`, the cytotoxicity call is “inactive”. As for `C[C@@H]1CN([C@@H](C)CO)C(=O)c2cc(NC(=O)c3ccccc3)ccc2O[C@@H](C)CCCCO[C@@H]1CN(C)S(=O)(=O)c1cccs1`, the cytotoxicity call was “inactive”. In the case of `C[C@H]1CN([C@@H](C)CO)C(=O)Cc2cc(NC(=O)CCN3CCOCC3)ccc2O[C@@H]1CN(C)S(=O)(=O)c1ccc(Cl)cc1` it was “inactive”; in that of `C[C@H](CO)N1C[C@H](C)[C@@H](CN(C)S(=O)(=O)c2cn(C)cn2)Oc2c(NS(=O)(=O)c3ccc(Cl)cc3)cccc2C1=O`, “inactive”. Take `C[C@@H](O)c1nnc(N)[nH]1`: the cytotoxicity call was “inactive”.

For the molecule `CCOC(=O)N1CCN(C[C@@H](O)Cn2c(=O)c3c(ncn3C)n(C)c2=O)CC1`, the cytotoxicity call is “inactive”. `c1nc(N2CCOCC2)nc(N2CCOCC2)n1`: the cytotoxicity call is “inactive”. The result for `CC(C)NC(=O)Nc1ccc2c(c1)C(=O)N([C@H](C)CO)C[C@H](C)[C@@H](CN(C)Cc1ccc(Oc3ccccc3)cc1)O2` reads “inactive”; that for `C[C@@H]1CCCCO[C@H](CN(C)Cc2ccccc2)[C@@H](C)CN([C@@H](C)CO)C(=O)c2cc(NC(=O)Nc3ccc4c(c3)OCO4)ccc2O1`, “inactive”; that for `C[C@H](O)C#Cc1ccc2c(c1)O[C@@H](CN(C)C(=O)c1ccncc1)[C@H](C)CN([C@@H](C)CO)S2(=O)=O`, “inactive”. In the case of `C[C@H]1CN([C@@H](C)CO)C(=O)c2cc(NC(=O)Nc3cccc4ccccc34)ccc2O[C@@H]1CN(C)Cc1ccc(C(F)(F)F)cc1` it was “inactive”; in that of `c1ccc(Oc2ccncc2)cc1`, “inactive”. The result for `CCCC(C(=O)OCCN(CC)CC)(c1ccccc1)c1ccccc1.Cl` reads “active”. As for `COc1ccc(NC(=O)N(C)C[C@@H]2OCCCC[C@@H](C)Oc3ccc(NS(=O)(=O)c4c(C)noc4C)cc3C(=O)N([C@@H](C)CO)C[C@H]2C)cc1`, the cytotoxicity call is “inactive”. In the case of `C[C@H]1CN([C@@H](C)CO)C(=O)c2cc(NC(=O)c3ccncc3)ccc2O[C@H]1CN(C)Cc1ccc(C(=O)O)cc1` it was “inactive”. In the case of `COc1ccccc1CN(C)C[C@H]1OCc2ccccc2-c2c(n(C)c3ccccc23)C(=O)N([C@@H](C)CO)C[C@@H]1C` it was “inactive”; in that of `O=C(C[C@H]1CC[C@H]2[C@@H](COC[C@H](O)CN2S(=O)(=O)c2cccc(Cl)c2)O1)N1CCOCC1`, “inactive”. In the case of `C[C@H](CO)N1C[C@H](C)[C@@H](CN(C)C(=O)Nc2cccc3ccccc23)OCCCC[C@H](C)Oc2ccc(NC(=O)Nc3ccc4c(c3)OCO4)cc2C1=O`, the cytotoxicity call was “inactive”.

With `C[C@@H]1CN([C@H](C)CO)C(=O)c2cc(C#Cc3ccncc3)cnc2O[C@@H]1CN(C)S(=O)(=O)c1ccccc1F`, the cytotoxicity call is “inactive”. In the case of `CC(C)C[C@H](NC(=O)[C@@H](COC(C)(C)C)NC(=O)[C@H](Cc1ccc(O)cc1)NC(=O)[C@H](CO)NC(=O)[C@H](Cc1c[nH]c2ccccc12)NC(=O)[C@H](Cc1cnc[nH]1)NC(=O)[C@@H]1CCC(=O)N1)C(=O)N[C@@H](CCCNC(=N)N)C(=O)N1CCC[C@H]1C(=O)NNC(N)=O` it was “inactive”. In the case of `C[C@H](CO)N1C[C@H](C)[C@@H](CN(C)Cc2ccc(C(=O)O)cc2)Oc2c(NC(=O)c3cnccn3)cccc2C1=O` it was “inactive”; in that of `C[C@@H]1CCCCO[C@@H](CN(C)S(=O)(=O)c2ccc(Cl)cc2)[C@@H](C)CN([C@@H](C)CO)C(=O)c2cc(NC(=O)Cc3ccccc3)ccc2O1`, “inactive”; in that of `Nc1ccc(O)cc1`, “active”. Turning to `COc1ccc(CNC(=O)c2cc3c(c(-c4cccc(-c5cccc(C#N)c5)c4)n2)[C@@H](CCO)N([S@](=O)C(C)(C)C)C3)cc1`, the cytotoxicity call is “inactive”. In the case of `COCCNCc1ccc(-c2cc3nccc(Oc4ccc(NC(=S)NC(=O)Cc5ccc(F)cc5)cc4F)c3s2)nc1` it was “active”; in that of `CN1C(=O)c2cc(NC(=O)Cc3cccs3)ccc2OC[C@H]2O[C@H](CC(=O)NCc3ccc(-c4ccccc4)cc3)CC[C@@H]21`, “inactive”; in that of `Cc1ccc(S(=O)(=O)Nc2ccc3c(c2)C(=O)N([C@H](C)CO)C[C@@H](C)[C@H](CN(C)C(=O)Nc2cccc4ccccc24)O3)cc1`, “active”. In the case of `CNCCC(Oc1cccc2ccccc12)c1cccs1.Cl` (stereo unspecified) it was “active”; in that of `Cc1noc(C)c1S(=O)(=O)Nc1cccc2c1O[C@H](CN(C)C(=O)NC1CCCCC1)[C@H](C)CN([C@H](C)CO)C2=O`, “inactive”; in that of `C[C@@H]1CN([C@H](C)CO)C(=O)CCCn2cc(nn2)CO[C@@H]1CN(C)C(=O)c1ccc(N2CCN(C)CC2)cc1`, “inactive”.

For `C[C@@H]1CN([C@H](C)CO)C(=O)c2cccc(NS(=O)(=O)c3ccc(F)cc3)c2O[C@@H]1CN(C)Cc1ccc(Cl)c(Cl)c1`, the cytotoxicity call was “inactive”. The result for `COC(=O)C1=C(C)NC(C)=C(C(=O)OCC(C)C)[C@@H]1c1ccccc1[N+](=O)[O-]` reads “inactive”. In the case of `C[C@H]1CCCCO[C@H](CN(C)C(=O)Nc2cccc3ccccc23)[C@@H](C)CN([C@@H](C)CO)C(=O)c2cc(NS(=O)(=O)c3ccc(F)cc3)ccc2O1` it was “active”. The result for `CC(C)NC(=O)N(C)C[C@@H]1OCCCC[C@H](C)Oc2ccc(NC(=O)Nc3cccc4ccccc34)cc2C(=O)N([C@@H](C)CO)C[C@H]1C` reads “inactive”.

With `C[C@H](N)CCCP(=O)(O)O`, the cytotoxicity call is “inactive”. In the case of `C[C@@H]1CCCCO[C@H](CN(C)C(=O)NC2CCCCC2)[C@H](C)CN([C@H](C)CO)C(=O)c2cc(NC(=O)NC3CCCCC3)ccc2O1` it was “active”; in that of `COc1ccccc1-c1cccc(-c2nc(C(=O)Nc3nccs3)cc3c2[C@@H](CCO)N(C(=O)CC2CC2)C3)c1`, “active”. In the case of `C[C@@H]1CN([C@H](C)CO)S(=O)(=O)c2ccc(C#CC3CCCC3)cc2O[C@@H]1CN(C)C(=O)Cc1ccncc1` it was “inactive”; in that of `COC(=O)[C@H](Cc1ccccc1)N1CC(/C=C/C2CC2)=C[C@@H]1[C@@H](O)CCn1cc(-c2ccc(C(=O)NO)s2)nn1`, “inactive”; in that of `CC(=O)c1ccc(S(=O)(=O)N2[C@@H]3CC[C@@H](C3)[C@H]2c2nc3cccc(OCc4ccc(F)cc4)c3[nH]2)cc1`, “inactive”. Regarding `Cc1noc(C)c1NC(=O)N(C)C[C@H]1OCCCC[C@H](C)Oc2ccc(NC(=O)Nc3cccc4ccccc34)cc2C(=O)N([C@H](C)CO)C[C@@H]1C`, the cytotoxicity call was “inactive”. As to `O=C(C[C@H]1CC[C@@H]2[C@H](COC[C@@H](O)CN2C(=O)C2CC2)O1)NCc1ccncc1`, the cytotoxicity call was “inactive”. The result for `C[C@@H]1CN([C@@H](C)CO)C(=O)c2cccc(NC(=O)c3cnccn3)c2O[C@H]1CN(C)Cc1ccc(C(=O)O)cc1` reads “inactive”; that for `C[C@@H]1CN([C@H](C)CO)C(=O)c2cc(NS(=O)(=O)c3cccs3)ccc2O[C@@H](C)CCCCO[C@@H]1CN(C)C(=O)NC1CCCCC1`, “active”. In the case of `C[C@@H]1CN([C@@H](C)CO)C(=O)Cc2cc(NS(=O)(=O)c3cccs3)ccc2O[C@@H]1CN(C)Cc1ccc(Oc2ccccc2)cc1` it was “inactive”; in that of `C[C@@H]1CCCCO[C@H](CN(C)C(=O)Nc2ccc(C(F)(F)F)cc2)[C@@H](C)CN([C@H](C)CO)C(=O)c2cc(NC(=O)c3ccncc3)ccc2O1`, “inactive”; in that of `C[C@H](CO)N1C[C@H](C)[C@@H](CN(C)C(=O)Nc2ccc3c(c2)OCO3)Oc2ccc(NC(=O)Nc3ccc(C(F)(F)F)cc3)cc2CC1=O`, “inactive”. The result for `C[C@@H]1CN([C@H](C)CO)C(=O)c2cccc(NS(=O)(=O)c3cn(C)cn3)c2O[C@H]1CN(C)S(=O)(=O)c1ccc(Cl)cc1` reads “inactive”; that for `COc1ccc(NC(=O)N(C)C[C@H]2OCCCC[C@H](C)Oc3ccc(NC(=O)Nc4c(C)noc4C)cc3C(=O)N([C@H](C)CO)C[C@@H]2C)cc1`, “inactive”; that for `Cc1noc(C)c1S(=O)(=O)Nc1ccc2c(c1)C(=O)N([C@H](C)CO)C[C@@H](C)[C@@H](CN(C)Cc1ccccc1)OCCCC[C@@H](C)O2`, “inactive”. `Cc1noc(C)c1NC(=O)N(C)C[C@H]1Oc2ccc(NC(=O)Cn3cnnn3)cc2C(=O)N([C@H](C)CO)C[C@@H]1C`: the cytotoxicity call was “inactive”. On to `C[C@@H]1CN([C@H](C)CO)S(=O)(=O)c2ccc(C3=CCCC3)cc2O[C@H]1CN(C)C(=O)C1CCOCC1`, for which the cytotoxicity call was “inactive”. The result for `COc1ccc(S(=O)(=O)N(C)C[C@@H]2Oc3ccc(NC(=O)Cn4cnnn4)cc3CC(=O)N([C@H](C)CO)C[C@@H]2C)cc1` reads “inactive”. The result for `Cc1noc(C)c1S(=O)(=O)N(C)C[C@@H]1Oc2ccc(NS(=O)(=O)c3ccccc3)cc2C(=O)N([C@@H](C)CO)C[C@@H]1C` reads “inactive”. Turning to `COc1ccc(S(=O)(=O)Nc2cccc3c2O[C@H](CN(C)S(=O)(=O)c2ccccc2)[C@@H](C)CN([C@@H](C)CO)C3=O)cc1`, the cytotoxicity call was “inactive”.
